Compounds without any hit were thinned out: in the full panel of roughly 83,000, 20% have a hit.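 Negative percent growth values reflect cell death: -40 means 40% of the cells present at the start died, and -100 means all died.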 Values without a mark were called inactive. Calls of active or inactive are those of the source. Rule for the calls: active = growth percent below 10; inactive = the rest.
test system: MDA-MB-468 breast; assay: NCI-60 one-dose screen, 48 h (100 = growth as untreated, 0 = no growth, -100 = all killed); conditions: 10 µM unless noted

| Structure (SMILES) | growth |
| --- | --- |
| COc1cc(-c2nc(SCCC(C)C)nc(N3CCOCC3)c2C#N)cc(OC)c1OC | 98.2% |
| COC(=O)[C@H](NC(=O)C1(C)CCC[C@]2(C)[C@H]3C[C@H]4C(C(C)C)=C[C@]3(CC[C@@H]12)[C@@H]1C(=O)CCC(=O)[C@@H]14)C(C)C (some centres undefined) | 101% |
| COc1ccc(/C=C/C(=O)/C=C(/C=C/c2ccc(OC)c(OC)c2)OB(F)F)cc1OC | 45.6% |
| Cc1ccccc1CC(N)C(=O)O (centres undefined) | 117% |
| COc1ccc2[nH]cc(-c3nc(-c4cn(C)c5c(Cl)nccc45)cs3)c2c1 | 18.1% |
| N#Cc1c(NC(=O)c2cccc(C(F)(F)F)c2)sc2c1CCC(=O)C2 | -8.78% (active) |
| Clc1ncnc2nc[nH]c12 | 108% |
| COc1cccc(C(=O)Cn2cc(/C=C(\C#N)S(=O)(=O)c3ccccc3)c3ccccc32)c1 | 104% |
| O=S(=O)(NCCNc1nccc(-c2c(-c3cccc(F)c3)nc3occn23)n1)c1ccc(C(F)(F)F)cc1 | 74.7% |
| COc1ccc(CCN2C(=O)CCSC2=S)cc1OC | 19.8% |
| COC(=O)c1ccc(NC(=O)CCl)cc1 | 83.2% |
| FC(F)(F)Oc1cccc(-c2cnc3ccc(-c4ccncc4)nn23)c1 | -10.5% (active) |
| CC[C@]12C=CCN3CC[C@@]4(c5ccc(OC)cc5N(C)[C@H]4[C@@](O)(C(=O)OC)[C@@H]1OC(=O)CCN1CCc4ccccc4C1)[C@@H]32 | 69.7% |
| Oc1ccc(CCC2CCCC(CCc3ccc(OCCF)cc3)N2)cc1 (centres undefined) | 110% |
